# Experimental data: the supplement of paper PMC8253809
# Several values for one entry are separate records, joined by “and”; a condition that tells them apart may be missing. Identical values can stand only once.
# Experiments:
# Assay in all cases: growth inhibition (% activity, log2 RLU normalised to DMSO / staurosporine); higher = more growth inhibition
# Details in all cases: 33 µM
# DIPGX29 = tested on: DIPGX29 (H3.3 K27M diffuse intrinsic pontine glioma line)
# Summary of the method: (§1)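 The growth-inhibition value is the median over replicates. pHGG cell lines and H9-derived neural stem cells on Geltrex-coated 384-well plates received approved drugs by pin tool at a single final concentration of about 33 μM, in triplicate, for 7 days at 37 °C, 5% CO2. CellTiter-Glo luminescence was log2-transformed and normalised per plate to % activity between solvent and positive control wells.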
# DIPGX37 = tested on: DIPGX37 (H3.3 K27M diffuse intrinsic pontine glioma line)
# Summary of the method: as §1
# DIPGX7 = tested on: DIPGX7 (H3.3 K27M diffuse intrinsic pontine glioma line)
# Summary of the method: as §1
# DIPGX9 = tested on: DIPGX9 (diffuse intrinsic pontine glioma line)
# Summary of the method: as §1
# HGGX39 = tested on: HGGX39 (paediatric high-grade glioma line)
# Summary of the method: as §1
# HGGX6 = tested on: HGGX6 (H3.3 G34R paediatric high-grade glioma line)
# Summary of the method: as §1
# HNSC = tested on: HNSC
# Summary of the method: as §1
# SUDIPGIV = tested on: SUDIPGIV (diffuse intrinsic pontine glioma line)
# Summary of the method: as §1
# SUDIPGVI = tested on: SUDIPGVI (diffuse intrinsic pontine glioma line)
# Summary of the method: as §1
# SUDIPGXIII = tested on: SUDIPGXIII (diffuse intrinsic pontine glioma line)
# Summary of the method: as §1
Compound,growth inhibition (DIPGX29),growth inhibition (DIPGX37),growth inhibition (DIPGX7),growth inhibition (DIPGX9),growth inhibition (HGGX39),growth inhibition (HGGX6),growth inhibition (HNSC),growth inhibition (SUDIPGIV),growth inhibition (SUDIPGVI),growth inhibition (SUDIPGXIII)
O=C1Cc2cc(CCN3CCN(c4nsc5ccccc45)CC3)c(Cl)cc2N1,1.66%,1.3%,10.1%,1.16%,3.71%,2.44%,1.23%,2.05%,-3.95%,3.01%
COc1ccccc1OCC(O)COC(N)=O (stereo not given),-0.505%,1.65%,0.111%,0.273%,0.0917%,1%,-1.62%,-1%,0.561%,-0.184%
Nc1ccn([C@@H]2O[C@H](CO)[C@@H](O)C2(F)F)c(=O)n1,16.7% and 17.4%,13.6% and 13%,16.9% and 16.6%,20.2%,20.4% and 20%,13.5% and 14.1%,52.4% and 59.5%,41.6% and 46%,4.24% and 4.14%,9.89% and 11.3%
C=C1/C(=C\C=C2/CCC[C@]3(C)[C@@H]([C@H](C)CCCC(C)C)CC[C@@H]23)C[C@@H](O)C[C@@H]1O,-0.46%,2.45%,4.43%,1.86%,3.21%,3.92%,1.06%,0.347%,1.52%,0.72%
O=C(N/N=C/c1ccc([N+](=O)[O-])o1)c1ccc(O)cc1,6.1%,2.69%,4.79%,5.76%,11%,4.58%,17.4%,18.5%,13.9%,2.98%
COc1ccc2c(c1)c(CC(=O)OCC(=O)O)c(C)n2C(=O)c1ccc(Cl)cc1,4.7%,5.04%,3.74%,5.54%,6.62%,4.04%,6.99%,-0.727%,5.09%,1.16%
CC(C)(C(=O)O)c1ccc(C(O)CCCN2CCC(C(O)(c3ccccc3)c3ccccc3)CC2)cc1 (stereo not given),-0.186%,-1.1%,0.287%,0.223%,2.4%,-0.102%,3.07%,0.0574%,1.9%,-0.622%
CCOCC(O)COc1ccc(NC(=O)CC[S+](C)C)cc1 (stereo not given),-1.2%,-0.984%,-0.388%,0.757%,-1.5%,-2.39%,-2.31%,-1.12%,-0.872%,0.764%
COc1c(C)c2c(c(O)c1C/C=C(\C)CCC(=O)O)C(=O)OC2,19.1%,19%,12%,16.2%,18.1%,14.7%,57.6%,10.7%,11.8%,-4.08%
O=C(OCC(O)CO)c1ccccc1Nc1ccnc2cc(Cl)ccc12 (stereo not given),0.939%,1.64%,-1.23%,1.63%,3.28%,1.2%,0.63%,-4.61%,2.77%,0.927%
CN(C)CCOc1ccc(/C(=C(/CCCl)c2ccccc2)c2ccccc2)cc1,2.43%,1.15%,6.73%,0.45%,5.94%,5.5%,2.79%,2.82%,0.578%,-0.556%
CN[C@@H]1[C@H](O[C@H]2[C@H](O[C@H]3[C@H](O)[C@@H](O)[C@H](N=C(N)N)[C@@H](O)[C@@H]3N=C(N)N)O[C@@H](C)[C@]2(O)C=O)O[C@@H](CO)[C@H](O)[C@H]1O,0.0944%,-5.46%,0.411%,-1.2%,0.505%,-0.72%,-0.954%,-0.137%,-0.665%,0.85%
NNc1nncc2ccccc12,-0.649%,0.926%,-0.1%,1.44%,2.03%,0.883%,-1.94%,2.81%,-2.33%,-0.215%
O=C(O)CCc1nc(-c2ccccc2)c(-c2ccccc2)o1,-0.808%,1.84%,-1.35%,-1.33%,0.585%,1.25%,-2.45%,-2.53%,0.464%,1.19%
CS(=O)(=O)Nc1ccc([N+](=O)[O-])cc1Oc1ccccc1,0.913%,1.17%,0.12%,0.568%,2.03%,-1.72%,27.3%,-3.67%,-1.3%,-2.23%
O=c1ccn([C@@H]2O[C@H](CO)[C@@H](O)[C@H]2O)c(=O)[nH]1,-0.716%,-1.37%,1.57%,-0.704%,0.73%,-4.51%,17.6%,-1.57%,-0.357%,-2.42%
CCN1CCN(c2cc(-c3ccc(F)cc3)c3c(n2)CCCCCC3)CC1,9.89%,1.2%,21.9%,4.47%,10.1%,0.894%,5%,4.82%,4.25%,2.42%
CCC[C@H](N[C@@H](C)C(=O)N1[C@H](C(=O)O)C[C@@H]2CCCC[C@@H]21)C(=O)OCC,1.9%,3.94%,2.49%,2.02%,2.66%,2.59%,0.292%,0.563%,1.95%,0.674%
CCCCC1=NC2(CCCC2)C(=O)N1Cc1ccc(-c2ccccc2-c2nnn[nH]2)cc1,1.91%,3.8%,1.68%,1.47%,3.35%,3.43%,2.66%,-0.0514%,3.23%,0.582%
CC[C@H]1OC(=O)C[C@@H](O)[C@H](C)[C@@H](O[C@@H]2O[C@H](C)[C@@H](O)[C@H](N(C)C)[C@H]2O)[C@@H](CCN2C[C@H](C)C[C@H](C)C2)C[C@@H](C)C(=O)/C=C/C(C)=C/[C@@H]1CO[C@@H]1O[C@H](C)[C@@H](O)[C@@H](OC)[C@H]1OC,-3.18%,-1.96%,-0.192%,-2.36%,-3.76%,-3.98%,3.6%,-3.04%,-5.87%,1.2%
Clc1ccc(C(c2ccccc2Cl)C(Cl)Cl)cc1 (stereo not given),-1.94%,-1.47%,-1.72%,-0.6%,-0.428%,-0.0252%,-1.09%,-1.24%,-1.05%,1.43%

Compound,growth inhibition (DIPGX29),growth inhibition (DIPGX37),growth inhibition (DIPGX7),growth inhibition (DIPGX9),growth inhibition (HGGX39),growth inhibition (HGGX6),growth inhibition (HNSC),growth inhibition (SUDIPGIV),growth inhibition (SUDIPGVI),growth inhibition (SUDIPGXIII)
O=C1CCC(N2C(=O)c3ccccc3C2=O)C(=O)N1 (stereo not given),-2.65%,-1.06%,-0.846%,-1.66%,-0.665%,-1.64%,-7.47%,-2.51%,-2.2%,-0.0477%
C=C1[C@H](CO)[C@@H](O)C[C@@H]1n1cnc2c(=O)[nH]c(N)nc21,-0.461%,0.828%,-0.963%,1.66%,0.038%,2.68%,0.984%,-0.629%,0.432%,2.42%
CCCc1nc2c(C)cc(-c3nc4ccccc4n3C)cc2n1Cc1ccc(-c2ccccc2C(=O)O)cc1,-1.54%,-0.467%,-0.895%,-0.132%,-1.04%,-1.06%,-0.614%,-2.37%,0.572%,-1.14%
C=C1CCC(O)CC1=CC=C1CCCC2(C)C1CCC2C(C)CCCC(C)(C)O (stereo not given),-0.0142%,2.58%,3.34%,-0.221%,3.14%,0.603%,-1.74%,3.43%,-3.1%,-0.781%
O=C(c1ccc(OCCN2CCCCC2)cc1)c1c(-c2ccc(O)cc2)sc2cc(O)ccc12,8.18%,-0.349%,22.3%,1.84%,6.41%,7.69%,1.59%,0.509%,-4.3%,2.77%
CCCCCCCCCCCCCCCCO,-0.933%,2.94%,1.65%,1.02%,2.94%,-1.64%,11.6%,2.42%,0.249%,1.46%
CN(CCOc1ccc(NS(C)(=O)=O)cc1)CCc1ccc(NS(C)(=O)=O)cc1,-2.77%,-1.46%,0.833%,-2.46%,-2.37%,-1.41%,-6.33%,-2.75%,-13.8%,0.844%
N=C(N)NCCC[C@H](N)C(=O)O,-2.37%,0.109%,0.302%,-2.03%,-0.487%,-4.08%,2.28%,-1.68%,-2%,-0.232%
CC(=O)NS(=O)(=O)c1ccc(NC(=O)c2ccccc2C(=O)O)cc1,-1.87%,-0.137%,-3.14%,-1.16%,-2.19%,-0.75%,-2.78%,-2.4%,-1.59%,-0.151%
CCN(CC)CCCC(C)Nc1ccnc2cc(Cl)ccc12 (stereo not given),2.54%,3.91%,3.48%,2.75%,2.84%,2.74%,2.95%,1.72%,2.6%,0.0881%
CCC(=O)O[C@]1(C(=O)CCl)[C@@H](C)C[C@H]2[C@@H]3C[C@H](F)C4=CC(=O)C=C[C@]4(C)[C@@]3(F)[C@@H](O)C[C@@]21C,3.65%,5.29%,1.18%,4.83%,7.98%,1.82%,-1.07%,1.52%,3.9%,1.38%
Nc1ccc(C(=O)NCC(=O)O)cc1,-0.487%,-0.247%,-0.0371%,0.0884%,1.62%,2.81%,-1.34%,1.42%,1.49%,0.0926%
Nc1cc(C(Cl)=C(Cl)Cl)c(S(N)(=O)=O)cc1S(N)(=O)=O,0.128%,3.1%,1.7%,0.825%,2.48%,1.57%,1.89%,1.51%,-1.12%,1.37%
C[C@]12C=CC(=O)N[C@@H]1CC[C@@H]1[C@@H]2CC[C@]2(C)[C@@H](C(=O)Nc3cc(C(F)(F)F)ccc3C(F)(F)F)CC[C@@H]12,-0.354%,-0.558%,-0.437%,0.309%,0.618%,1.03%,-1.51%,-0.237%,-0.00919%,-0.463%
C[C@]12C=CC(=O)C=C1CC[C@H]1[C@@H]3C[C@@H](O)[C@](O)(C(=O)CO)[C@@]3(C)C[C@H](O)[C@@]12F,0.877%,1.05%,-1.73%,3.73%,-0.649%,-0.097%,-1.58%,-3.68%,0.457%,1.54%
O=C(Nc1ccccc1)c1ccccc1O,-0.176%,2.96%,0.467%,-0.488%,3.96%,0.186%,1.7%,5.1%,-0.592%,1.74%
CC(=O)O[C@H]1C[C@@H]2CC[C@@H]3[C@H](CC[C@@]4(C)[C@H]3C[C@H]([N+]3(C)CCCCC3)[C@@H]4OC(C)=O)[C@@]2(C)C[C@@H]1N1CCCCC1,0.923%,-0.759%,1.01%,1.13%,1.15%,-0.813%,1.96%,-0.377%,1.82%,-0.269%
CC(C)OC(=O)OCOP(=O)(CO[C@H](C)Cn1cnc2c(N)ncnc21)OCOC(=O)OC(C)C,-0.149%,-0.362%,0.933%,1.84%,4.93%,2.27%,0.819%,0.684%,0.813%,1.94%
Nc1nc(=O)[nH]cc1F,1.91%,1.71%,2.65%,3.09%,1.88%,1.43%,1.22%,0.252%,2.66%,-3.23%
Cc1onc(-c2c(Cl)cccc2Cl)c1C(=O)N[C@@H]1C(=O)N2[C@@H]1SC(C)(C)[C@@H]2C(=O)O,1.78%,1.6%,0.879%,0.739%,2.25%,1.63%,-0.363%,1.41%,2.27%,-0.796%
